# The campaign covered roughly 420,000 compounds. About 64,000 (15%) were called active. Another 27% or so got no clear call; they are omitted. Calls come from the whole dose curve; as a rule, active = well fitted inhibition curve with a large enough effect; inconclusive = small, poorly fitted or top-dose-only effect; inactive = flat fitted curve, though single readings scatter. A selection follows. Where a call stands in place of a potency, no number is given.
# Assay: qHTS for Inhibitors of human tyrosyl-DNA phosphodiesterase 1 (TDP1): qHTS in cells in absence of CPT; note: nearly all actives have a fitted effect of over 55% in size
# Details: DT40 Tdp1-/- hTDP1 cells, no CPT, ATP luminescence, 48 h; activity change, negative = growth inhibition: at 46.2 µM (top of the series)
# Method in brief: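 DT40 Tdp1-/-;hTDP1 cells, no CPT (DMSO vehicle only), 400 cells/well; compounds pin-transferred; ≥48 hr, 37 °C; CellTiter-Glo 30 min RT dark, luminescence read.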
# Potency is the fitted concentration of half-maximal effect.
Structure (SMILES),Potency,"activity change, negative = growth inhibition"
CC(Nc1nc(C(F)(F)F)nc2ccccc12)c1cccs1 (stereo not given),20.6 µM (active),–
O=C(NC(=S)Nc1ccc(S(=O)(=O)Nc2ncccn2)cc1)c1cccc(Br)c1,inactive,–
O=C(COc1ccc(S(=O)(=O)N2CCOCC2)cc1Cl)N1CCOCC1,inactive,–
Cc1ccccc1C1CC(c2cccs2)=NN1S(C)(=O)=O (stereo not given),inactive,–
COCCN(CCOC)S(=O)(=O)c1ccc(/C(O)=C(\C#N)c2nc3ccccc3[nH]2)cc1,inactive,–
CC1=C(C(=O)N2CCOCC2)CC(CC(=O)NCc2cccs2)C(=O)N1CCCN1CCCC1=O (stereo not given),inactive,–
Cc1ccccc1CSc1nnc(-c2ccccn2)n1N,inactive,–
CCCOC(=O)Nc1sc2c(c1C(=O)OCC)CCC2,inactive,–
O=C(Nc1cccc(C(F)(F)F)c1)c1ccc(N2CCNCC2)c([N+](=O)[O-])c1,18.4 µM (active),–
CCOC(=O)c1c(NC(=O)c2ccc(S(=O)(=O)N(C)CC3CCCO3)cc2)sc2c1CC(C)(C)NC2(C)C (stereo not given),inactive,–
CCc1ccc(NC(=O)N2CCc3ccccc3C2)cc1,inactive,–
COc1ccc(CNC(=O)CN(Cc2ccc(Cl)cc2)S(C)(=O)=O)cc1,inactive,–
COc1ccccc1CN1CCC(CNC(=O)c2cnn(-c3cccc(Cl)c3)c2C2CCN(C(=O)OC(C)(C)C)CC2)CC1,5.8 µM (active),–
Cc1ccc(N=Nc2c(C)[nH]n(-c3ccccc3)c2=O)cc1,inactive,–
Cc1ccc(-n2nnnc2CNC(=O)c2ccccc2C)cc1C,inactive,–
CCOc1ccc(CCNC(=O)COC(=O)c2ccc(F)c(S(=O)(=O)N3CCOCC3)c2)cc1OCC,inactive,–
Cc1nc2ccc(NC(=S)N3CCC(C)CC3)cc2nc1C,inactive,–
COc1ccc(N2C(=O)CCC(C(=O)N(C)C3CCCCC3)C2c2ccc(OC)c(OC)c2)cc1 (stereo not given),inactive,–
Cc1c(C)c2c(OCC(=O)N[C@@H](C(=O)O)c3ccccc3)cc3c(c2oc1=O)CCC(C)(C)O3,inactive,–
N#CCC(=O)NC(=O)NCC1CC1,inactive,–
NC(Cc1ccccc1)c1csc(Nc2cc(Oc3ccccc3)ncn2)n1 (stereo not given),16.4 µM (active),–
C/C=C/C1=C(C(=O)O)N2C(=O)[C@@H](NC(=O)[C@H](N)c3ccc(O)cc3)[C@H]2SC1,inactive,–
Cc1ccnc(NC(=O)C2CCN(S(=O)(=O)c3c(C)c(C)cc(C)c3C)CC2)c1,inactive,–
CCn1cc(NC(=O)Nc2ccc(OC)c(OC)c2)c(C(N)=O)n1,inactive,–
CCOc1ccc(-c2nonc2NC(=O)c2oc3ccc(C)cc3c2C)cc1OCC,inactive,–
Cn1ccnc1SCC(=O)Nc1ccc2c(c1)OCCO2,inactive,–
COc1ccc(NC(=O)Nc2cccc(-c3noc(C)n3)c2)cc1,inactive,–

Structure (SMILES),Potency,"activity change, negative = growth inhibition"
CC(/C=C/c1ccccc1)=N\NC(=O)C1CC1(C)c1ccccc1 (stereo not given),18.4 µM (active),–
CC(NC(=O)COc1ccccc1)C(=O)NC1=NCCS1 (stereo not given),inactive,–
COc1ccc(CNC(=O)C2CCN(S(=O)(=O)N3CCOCC3)CC2)cc1,inactive,–
COc1ccc(Br)cc1CN(C)C(=O)C1CC(=O)N(C2CCCC2)C1 (stereo not given),23.1 µM (active),–
COC(=O)[C@@H](NC(=O)NCc1cccc(OC)c1)C(C)C,inactive,–
O=C(NNC(=O)c1cccc(S(=O)(=O)Nc2ccc(Cl)cc2)c1)c1ccc(=O)[nH]c1,inactive,–
CCN(CCO)C(=S)Nc1cc(C(=O)OC)ccc1C(=O)OC,inactive,–
O=C(Nc1ccccc1C(=O)N1CCOCC1)c1ccc(Cl)cc1,inactive,–
COC(=O)COc1cccc2c(=O)n(CC(=O)NCc3ccccc3)ccc12,2.06 µM (active),–
Cc1ccc(-c2nnc(CN3CCN(C)CC3)o2)cc1,inactive,–
Cc1noc(C)c1C(=O)N1CCC1(C)C(=O)NS(=O)(=O)c1ccc(C#N)cc1 (stereo not given),inactive,–
Cc1n[nH]c(=O)n1-c1ccc(C(C)C)cc1,inactive,–
Cc1cc([N+](=O)[O-])nn1CC(=O)Nc1ccc(Cc2ccncc2)cc1,inactive,–
CCCCn1c(SCC(=O)NCC2CCCO2)nc2ccc(N3CCOCC3)cc2c1=O (stereo not given),inactive,–
Cc1ccc(CN2CCC(CNC(=O)c3cnn(-c4ccccc4Cl)c3C3CCN(C(=O)OC(C)(C)C)CC3)CC2)cc1,4.61 µM (active),–
Cc1ccsc1-c1nc(CSCC(=O)NCCN2CCCC2)c(C)o1,inactive,–
CCOC(=O)C1(Cc2cccc(OC)c2)CCN(C(C)CC(C)(C)O)CC1 (stereo not given),inactive,–
N#Cc1cnn2cc(CCN3CCOCC3)c(-c3ccc(F)cc3)nc12,inactive,–
COc1ccc(-n2c(=O)c3ccccc3n(Cc3ccccc3Cl)c2=O)cc1,inactive,–
O=C(Cn1cc2c(n1)CCCCC2)NCCN1CCOCC1,inactive,–
CCN1CCC(=NNC(=O)c2ccc(C)c([N+](=O)[O-])c2)CC1,inactive,–
N#Cc1ccc(C(c2ccc(C#N)cc2)n2cncn2)cc1,–,-7.38% [at 21.1 µM] (inactive)
CC(C)Cc1nnc(NC(=O)CN2C(=O)NC3(CCCCC3)C2=O)s1,inactive,–
COc1cccc2c1CCC(NC(C)=O)C2=O (stereo not given),inactive,–
CN(C(=O)CSc1nc2ccccc2n1Cc1ccccc1C#N)c1ccccc1,18.4 µM (active),–
CCN1CCN(CC(=O)Nc2sc3c(c2C#N)CCC3)CC1,inactive,–
COc1ccc(OCC(=O)Nc2nnc(-c3ccco3)s2)cc1,inactive,–

Structure (SMILES),Potency,"activity change, negative = growth inhibition"
CCOC(=O)N1CCN(C(=O)CSc2ccc(Cl)cc2)CC1,inactive,–
CN(CCc1ccccn1)C(=O)c1ccc(OC2CCN(Cc3ccccn3)CC2)cc1,inactive,–
COc1cc(-n2c(C)nc3cc(C(=O)NCc4ccco4)ccc32)cc(OC)c1OC,inactive,–
C=CCC1(C#N)C(=S)NC(C)=C(C(=O)OCC)C1c1ccccc1 (stereo not given),29.1 µM (active),–
CCOC(=O)CSc1nncc2ccc(OC)c(OC)c12,inactive,–
Cn1c(Cc2cccc3ccccc23)nnc1SCC(=O)N1CCN(c2cccc(Cl)c2)CC1,23.1 µM (active),–
Cc1ccc(OCC(=O)Nn2cnc3ccccc32)cc1,inactive,–
Cc1c(C(=O)O)nnn1-c1nonc1N,inactive,–
Cc1cccc(N=C2NN=C(c3c[nH]c4ccccc34)CS2)c1,inactive,–
COc1cc2ccccc2cc1C(=O)Nc1ccc(S(=O)(=O)Nc2cc(C)on2)cc1,inactive,–
CC(=O)c1ccc(OCCN2CCOCC2)cc1,inactive,–
Oc1ccc(N2CCN(C(=S)NCc3ccccc3)CC2)cc1,13 µM (active),–
Cc1ccc(C(=O)/C=C/c2c(C)nn(-c3ccccc3)c2Cl)cc1,20.6 µM (active),–
COc1ccc(Nc2nc(NCc3ccco3)nc(N/N=C/c3ccccc3Cl)n2)cc1,23.1 µM (active),–
ClC/C=C/C[n+]1ccccc1Cl,inactive,–
O=S(=O)(c1cccc(-c2nnc3n2CCCCC3)c1)N1CCOCC1,inactive,–
Cc1cc(-c2ccc(C)c(S(=O)(=O)NC(C)Cc3ccco3)c2)on1 (stereo not given),inactive,–
C/C(COc1ccccc1)=N\NC(=O)c1nnn(-c2nonc2N)c1-c1ccc(C)cc1,inactive,–
CC/C(=N\O)C(C)(C)/[N+]([O-])=C/c1ccc(Br)cc1,inactive,–
COc1ccc(Nc2cc(=O)n(-c3ccccc3)c3c2c(=O)n(C)c(=O)n3C)cc1,inactive,–
Cc1ccc(O)c(NC(=O)c2cc(-c3ccc(F)cc3)no2)c1,inactive,–
O=C(c1ccc2c(c1)C(=O)N(c1ccc(Cl)cc1)C2=O)N1CCN(c2ccccn2)CC1,inactive,–
CCOC(=O)c1ccc(NC(=O)C2CC(=O)N(c3ccc4c(c3)OCCO4)C2)cc1 (stereo not given),inactive,–
COc1ccc(CCN2CC(C(=O)OCC(=O)NCc3ccccc3Cl)CC2=O)cc1OC (stereo not given),inactive,–
O=C(C1CCCN(S(=O)(=O)c2ccc([N+](=O)[O-])cc2)C1)N1CCCCC1 (stereo not given),16.4 µM (active),–
O=c1o[nH]c(-c2ccccc2)c1N=Nc1c(F)cccc1Cl,inactive,–
FC(F)(F)c1cccc(-c2cn[nH]c2C2CCCN(Cc3cccn3-c3ccccn3)C2)c1 (stereo not given),inactive,–

Structure (SMILES),Potency,"activity change, negative = growth inhibition"
CCN(CC)C(=O)CSc1nc2cc3c(cc2c(=O)n1CCCC(=O)NCc1ccc2c(c1)OCO2)OCO3,16.4 µM (active),–
Cn1c(=O)n(C)c2cc(NS(=O)(=O)c3ccc(F)cc3)ccc21,inactive,–
S=C(Cc1ccc(Cl)cc1)N1CCOCC1,inactive,–
COc1cc(C(=O)N2C(=O)c3cccc(N)c3C2=O)cc(OC)c1OC,inactive,–
CCOC(CNC(=O)C(=O)NCC(c1ccco1)N1CCN(c2ccc(OC)cc2)CC1)OCC (stereo not given),inactive,–
CC(=O)NCC(=O)N(C)C(C(=O)Nc1ccc2c(c1)OCCO2)c1ccccc1 (stereo not given),inactive,–
Cc1cc([N+](=O)[O-])ccc1NC(=O)c1ccc(NC(=O)C(C)C)cc1,18.4 µM (active),–
COc1ccccc1C1C(C(N)=O)=C(C)Nc2nc(CCCO)nn21 (stereo not given),inactive,–
CC(C)(C)SCCNC(=O)c1cccc([N+](=O)[O-])c1,inactive,–
OC[C@@H]1CN(Cc2ccc3c(c2)OCO3)C[C@H](n2cnc3c(NCc4ccco4)ncnc32)O1,inactive,–
CCn1cc(CN2CCC(n3nccc3NC(=O)CCCc3ccccc3)CC2)c(C)n1,inactive,–
COc1ccc(NC(=O)CSc2nnnn2-c2cccc(OC)c2)cc1,inactive,–
O=c1c(-c2ccccc2Cl)c[nH]n1-c1ccccc1,inactive,–
COC(=O)c1ccc(Sc2ccc(F)cc2)c(N)c1,inactive,–
O=C(Nc1ccc(N2CCOCC2)cc1)c1ccc2c(c1)OCO2,inactive,–
C=CCn1c(-c2sc(-c3ccccc3)nc2C)n[nH]c1=S,23.1 µM (active),–
COCCCn1cc(CN2CC(N(C)C)CS2(=O)=O)nn1 (stereo not given),inactive,–
Cc1cc(OC(=O)c2ccc(OC(C)C)cc2)c([N+](=O)[O-])c(=O)[nH]1,inactive,–
CCC(c1nc2ccccc2[nH]1)n1c(=O)c(-c2cccs2)nc2ccccc21 (stereo not given),18.4 µM (active),–
COc1ccc(S(=O)(=O)NC2(C(F)(F)F)N=C3SCCN3C2=O)cc1 (stereo not given),inactive,–
COc1ccc(C(=O)/C=C/c2cccnc2)c(OC)c1,18.4 µM (active),–
COC(=O)c1ccc(COC(=O)c2cnccn2)cc1,inactive,–
NC(=O)CCCC1=NS(=O)(=O)c2ccccc2N1,inactive,–
COCCSc1nnc(NC(=O)CCS(=O)(=O)Cc2ccccc2)s1,inactive,–

# Reference: PubChem BioAssay AID686978 (National Center for Advancing Translational Sciences (NCATS), 2013)
